aSyn UTR act = Activators via SNCA 5'UTR binding, MLPCN | alpha-synuclein 5'UTR reporter, activators screen | activity score, % (tested at 7.5 µM), hits read low | 7.1% of 300,000 active | AID 1814; in the data active means activity score below about -60%
Numbers without * were called inactive. A selection follows.

SMILES	aSyn UTR act
COc1ccc(-c2nn(-c3ccccc3)cc2CO)cc1	-86*
CCOC(=O)c1cc([N+](=O)[O-])sc1NC(=O)c1ccc(S(=O)(=O)N2CC3(C)CC2CC(C)(C)C3)cc1 (stereo not given)	55
CCN1CCN(c2nc3sc4c(c3c3ncnn23)CC(C)CC4)CC1 (stereo not given)	-64*
O=C(Nc1ccc(F)cc1)c1cc2cc(Cl)ccc2[nH]1	-62*
COc1ccc(/C(N)=N/OC(=O)c2ccc(Br)o2)cc1	-155*
O=C(N/N=C/c1c(O)ccc2ccccc12)c1cccnc1	93
Cc1ccc(NC(=O)C2Cc3ccccc3O/C2=N\O)cc1C (stereo not given)	-127*
Clc1ccc(COn2ccnc2)cc1Cl	-104*
CN(C(=O)c1cc(-c2ccc3c(c2)OCO3)on1)c1ccccc1	-167*
N#C/C(=C\c1ccc(OCc2ccc(Br)cc2)cc1)C(=O)Nc1cccc(C(=O)O)c1	-76*
Cn1cc(C(=O)C(=O)NC2CCCCC2)c2ccccc21	-68*
CCOC(=O)c1sc(NNC(=O)c2ccc(F)cc2)nc1C	-76*
COc1c(Cl)cc(Cl)cc1/C=C/C(=O)c1ccc(NC(=O)c2cccs2)cc1	-115*
N#C/C(=C(/O)c1cc2ccccc2o1)c1nc2ccccc2s1	-120*
COc1ccc(C(=O)Nc2nc(-c3cccs3)c(NC(C)=O)s2)cc1	-83*
Cc1ccc(C(=O)N/C(=C\c2ccc(-c3ccc(Br)cc3)o2)C(=O)NCCCN(C)C)cc1	100
O=C(COc1ncnc2cc(Cl)ccc12)c1ccc2c(c1)OCCO2	-92*
NC(=O)c1oc2ccccc2c1NC(=O)c1ccc([N+](=O)[O-])o1	100
Cc1ccc(CSc2ccc(-c3cccs3)nn2)cc1	-99*
COC(=O)c1ccc(OS(=O)(=O)N(C)C)cc1	-88*
N=C(N)SCc1ccc(Cl)cc1Cl	-71*
COc1ccc(N(CC(=O)Nc2ccc3c(c2)OCCO3)S(C)(=O)=O)c(OC)c1	-71*
Cc1cc(C)nc(NC(=O)/C=C/c2ccc3c(c2)OCO3)c1	-207*
N#Cc1cn(-c2ccccc2)nc1-c1ccccc1	-78*
Cc1ccc(-c2cc(C(=O)NC3CCCCC3)no2)cc1	-163*
SMILES	aSyn UTR act
CC(=O)Oc1cccc(C(=O)Nc2ccc(NC(=O)c3cccs3)cc2)c1	-106*
CCc1ccc(C(=O)NCc2cccs2)s1	-63*
CCN(CC)S(=O)(=O)c1ccc(N2CCc3ccccc3C2)nc1	-78*
Cc1ccc(NC(CC(=O)c2ccccc2)C(=O)O)cc1Cl (stereo not given)	-125*
CN=C1S/C(=C\c2ccc(SC)cc2)C(=O)N1C	-98*
Cc1cccc(NC(=O)CNc2cc(C)ccc2C)c1	-68*
CCNC(=S)N=Nc1c(O)[nH]c2ccc(C(C)C)cc12	63
CCc1ccc(-c2cc(C(=O)Nc3c(C)n(C)n(-c4ccccc4)c3=O)c3ccccc3n2)s1	-68*
COc1ccc2occ(C(=O)c3ccccc3)c2c1	-133*
O=C(Nc1ccc2c(c1)OCO2)c1ccc(COc2ccc3c(c2)CCC3)o1	-76*
COc1ccc(C(=O)Nc2ccc3[nH]ccc3c2)cc1OC	-134*
Cn1c(=O)oc2cc(S(=O)(=O)CCC(=O)Nc3ccccc3)ccc21	-64*
Cc1csc(Nc2nc(N)c(C(=O)Nc3ccccc3)o2)n1	-131*
Cc1cc(N2CCCC2)c(F)cc1/C=C\[N+](=O)[O-]	-79*
C/C(=N\N=C(/C)c1cccc(N)c1)c1cccc(N)c1	-111*
CCCCCC(=O)N/N=C(\C)c1ccc(N2CCCCC2)cc1	-65*
COc1ccc(NC(=O)NCCC2=CCCCC2)cc1	-131*
O=C(Nc1ccc2ccccc2c1)c1cnccn1	-129*
CCCC(=O)Nc1ccc(-c2nc3cc(C)ccc3o2)cc1	-149*
Cc1ccc(-n2ncc3c(N4CCCC4)ncnc32)c(C)c1	-114*
Cc1nc(N)sc1-c1csc(Nc2ccccc2)n1	-130*
Fc1ccc(OCc2nnc(-c3ccccc3Br)o2)c(Cl)c1	-151*
C/C(=N\N=C\c1ccccc1)c1nnn(-c2nonc2N)c1C	-82*
Oc1c(C=Nc2ccccc2)sc2ccccc12	-65*
Cc1ccc(C(=O)c2c3ccccc3[n+]([O-])n2[C@@H](C)C(N)=O)cc1	-87*
SMILES	aSyn UTR act
COC(=O)c1ccc(N=Cc2c(-c3ccccc3)[nH][nH]c2=O)cc1	-216*
C(=N\Nc1nc2ccccc2[nH]1)/c1c[nH]c2ccccc12	-224*
CCOC(=O)c1ccc2[nH]c(C)c(C)c2c1	-86*
O=C(N/N=C/c1ccc(Br)s1)c1ccc([N+](=O)[O-])cc1	84
O=C(CSc1n[nH]c(-c2ccccc2)n1)c1ccccc1	-84*
Cc1ccccc1S(=O)(=O)Nc1nc2ccccc2nc1N1CCc2ccccc2C1	-108*
S=C(Nc1ccc2nsnc2c1)N1CCCC1	-133*
O=C(Nc1nc(-c2ccc(Cl)s2)cs1)c1cccs1	-276*
CC1(C)CCc2cc(-c3ccn(S(=O)(=O)c4ccccc4Cl)n3)ccc2O1	-84*
Cc1noc(C)c1CSc1nc2[nH]ncc2c(=O)n1-c1ccccc1	51
O=C(Nc1ccc(F)cc1)Nc1ccc2c(c1)OCO2	-109*
Cc1ccsc1C(=O)OCC(=O)Nc1sccc1C(N)=O	-130*
c1ccc(-c2csc(Nc3cccnc3)n2)nc1	-218*
Cc1ccsc1C(=O)OCC(=O)N1CCc2ccccc2C1	-126*
Cc1ccc(-c2csc(NC(=O)N3CCOCC3)n2)cc1	-103*
COc1cc(CNc2ccc(C)c(C)c2)cc(OC)c1OC	-166*
COc1ccccc1Nc1ncc(-c2cccs2)s1	-177*
O=C(Nc1nc(-c2ccccn2)cs1)C1CC1	-111*
CN(C)c1ccc(-c2nn3c(-c4ccccc4Cl)nnc3s2)cc1	82
COc1cccc(NC(=S)Nc2cc(C(=O)O)ccc2N2CC3CC(C2)c2cccc(=O)n2C3)c1 (stereo not given)	-95*
Clc1cccc(N/N=C/c2ccncc2)c1	-117*
O=C(Nc1ccccc1)c1cc2ccc3ccccc3c2s1	-90*
CCCC(=O)NC(c1ccc(C(C)C)cc1)c1ccc2cccnc2c1O (stereo not given)	83
Brc1cccc(-c2n[nH]c(-c3ccccc3)n2)c1	-77*
O=C(Nc1ccon1)c1ccc(N2CCCCC2)c([N+](=O)[O-])c1	-143*
SMILES	aSyn UTR act
O=C(Cc1sc(Nc2ccccc2)nc1-c1ccccc1)NCc1ccccc1	-123*
Cc1ccc(CNc2ccc3c(c2)ncn3C(C)(C)C)cc1	-97*
CC1CCCC(C)N1C(=O)CSc1nc2ccccc2s1 (stereo not given)	-99*
CCc1nnc(NC(=O)c2ccc3ncsc3c2)s1	-102*
CN(C)c1ccc(/C=N/NC(=O)c2ccn(C)n2)cc1	-115*
O=C(CCCCN1CCCCC1)c1ccc2c(c1)Cc1ccccc1-2	-65*
O=C(NCCc1ccccc1)c1cnc(Cl)c(Cl)c1	-119*
CC(C)c1ccc(-c2nnc(N)s2)cc1	-102*
COc1ccc(/C=N/n2cc(-c3ccccc3)nc2N)cc1	-134*
CSc1cccc(NC(=S)Nc2cc(C)ccc2C)c1	-139*
CCCCNc1c(-c2ccc(-c3cccc(Cl)c3)cc2)nc2ccccn12	-105*
CSc1ccccc1NC(=O)Nc1cccc(F)c1	-82*
Cc1ccccc1-c1nc(-c2ccccn2)no1	95
COc1ccc(NC(=O)NC(=O)c2ccccc2)cc1	-221*
Clc1ccc(OCc2nnc(-c3ccccc3Br)o2)c(Cl)c1	-144*
S=C(N/N=C/c1ccc(Br)cc1)N1CCCCC1	-195*
CC(=O)c1c(C)nc(-c2ccccc2)nc1N	-72*
O=C(/C=C/c1ccc(N2CCCCC2)c([N+](=O)[O-])c1)c1ccc(O)cc1	-464*
CCC(C)Nc1nc(N)c([N+](=O)[O-])c(NC2CCCCC2)n1 (stereo not given)	102
CC(C)N1CN=C(Nc2nc3ccccc3o2)NC1	-70*

Bioassay records (PubChem)
